Compound activity (PubChem)
In the library only some 27% were active in any assay of this set; here they are far more common.
CYP2C9 act: human CYP2C9 activators, primary screen, biochemical, luminescence. recombinant CYP2C9, luciferin-H conversion; stronger effect = higher value; factor 1 = untreated enzyme, 0 = blocked. actives 1.4% (n = 96,000). activation factor at 5 µM. Cytochrome P450 2C9 (Homo sapiens), P11712. AID 1024, 2008;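 active = activation factor of 2 or more for CYP2C9 at a 5 µM dose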;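 also: 0 = sulfaphenazole-blocked wells and 1 = vehicle-only wells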
CYP2C9 inh: blockers of cytochrome P450 2C9 activity – biochemical, luminescence, ADME assay, primary screen; P11712; CYP2C9 Supersomes, luciferin-H conversion; inhibition, % at 5 µM; actives 20% (n = 96,000); AID 777, 2007;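 active = blocking of liver enzyme CYP2C9 beyond about 50% at 5 µM, limit read from the data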
CYP2C19 activ: human CYP2C19 activators, primary screen, biochemical, luminescence; Cytochrome P450 2C19 (Homo sapiens), P33261; recombinant CYP2C19, luciferin-H EGE luminescence; stronger effect = higher value; 0 = fully inhibited enzyme, 1 = untreated enzyme; activation factor at 5 µM; 96,000 tested, under 10 active; AID 1025, 2008;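 active = activation factor of at least 2 at 5 µM in the primary screen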;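 also: 0 = wells with 2.5 mM tranylcypromine and 1 = vehicle-only wells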
CYP2C19 inh: blockers of cytochrome P450 2C19 activity – biochemical, luminescence, ADME assay, primary screen | P33261 | CYP2C19 Supersomes, luciferin-H EGE luminescence, 30 min | inhibition, % at 5 µM | actives 21% (n = 96,000) | AID 778, 2007;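 active = CYP2C19 inhibition above a set limit at 5 µM in the primary screen, cut at about 50% in these data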;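 also: plate controls were negative control wells for no effect and 2.5 mM tranylcypromine positive control for full effect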
Cav32 inh: Cav3.2 calcium influx blockers – cell-based, Fluo-4 calcium fluorescence, FDSS, MLSMR library, primary screen; Cav3.2-expressing cells; stronger effect = lower value; B-score at 10 µM; actives 4% (n = 100,000); AID 449739, 2010;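 active = single-dose well whose peak fluorescence ratio is a statistical outlier from its plate by either plate-standardised score or position-corrected B-score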
* marks the source's active call; other numbers are inactive results; / = not tested or not shown.

SMILES	CYP2C9 act	CYP2C9 inh	CYP2C19 activ	CYP2C19 inh	Cav32 inh
CCC(=O)N1CCN(c2ccccc2NC(=O)COc2cc(C)ccc2C(C)C)CC1	0	96.2*	0.1	93.3*	-7.05*
CCn1c(C)nc2cc(C(=O)NNS(=O)(=O)c3c(C)c(C)cc(C)c3C)ccc21	1	-2.0	0.5	54.8*	/
Cc1ccccc1-n1nc2c(c1NC(=O)c1c(-c3ccccc3Cl)noc1C)CSC2	0.5	50.0*	0.7	34.1	-5.93*
O=C(Nc1cccc(C(F)(F)F)c1)c1cccnc1N1CCCC1	3.4*	-239.1	0.5	47.5	-1.75
Cc1ccc(C(C(=O)NCc2ccco2)N(C(=O)CNC(=O)c2cccs2)c2c(C)cc(C)cc2C)cc1 (stereo not given)	0.8	19.7	1	4.6	0.444
CCN(CC)c1nc(C)nc2c1cnn2CCc1ccccc1	0.9	13.7	0	97.2*	0.218
CCN(CC)CC(O)COc1ccc2c(c1)OCO2 (stereo not given)	1	0.2	1	4.2	0.487
Cc1cccc2nc(CSc3nnnn3-c3ccccc3)cn12	0.6	37.4	0.2	84.2*	0.421
O=C(CCCSc1nc2ccccc2s1)Nc1nccs1	0.1	87.6*	0.2	79.1*	-1.5
Cc1ccc(OCC(=O)Nc2ccc([N+](=O)[O-])cn2)cc1C	/	/	/	/	0.101
COc1ccc2nc(NC(=O)CSc3nc(C)cc(C)n3)sc2c1	0.2	84.2*	0.1	89.9*	-1.12
CCCCn1nc(-c2ccccc2)c2nc3ccccc3nc21	1	2.8	1.1	-9.2	-7.26*
COc1ccccc1NS(=O)(=O)c1ccc(O)cc1	2.3*	-125.7	0.1	86.5*	0.38
Cn1c(=O)c2c(nc(SCCN3CCCCC3)n2Cc2ccc(Cl)cc2)n(C)c1=O	0.8	19.6	0.9	8.5	-0.0704
COc1ccc(NS(=O)(=O)c2c(C)cc(C)cc2C)cc1	0.1	92.7*	0.1	87.6*	-6.1*
O=C(Nc1ccc(N2CCOCC2)cc1)C1CC1	1.1	-5.5	1	2.8	0.158
O=C(COC(=O)c1cc(S(=O)(=O)N2CCc3ccccc3C2)ccc1Cl)NCc1ccco1	0.3	66.3*	0.6	40.5	-3.49
Cc1ccc(S(=O)(=O)N2CCN(C(=O)c3ccccc3)CC2)cc1	0.9	11.9	0.7	33.8	0.661
COc1cccc2c1C(CO)N1C(C#N)C3CC(C(=O)O)C(C1C2)N3C (stereo not given)	/	/	/	/	0.0819
CCN1C(=O)N[C@@H](c2ccco2)C(C(C)=O)=C1C	/	/	/	/	-0.041
CCCc1ccc(OCc2ccc(C(=O)OC)o2)c(OC)c1	0.6	40.7	0.6	35.8	-1.53
CCCCCCCCCNC(=O)[C@H](NC(=O)COc1ccccc1)[C@@H]1NC(C(=O)OC)C(C)(C)S1 (stereo not given in full)	/	/	/	/	-3
CC(C)CCn1c(N)c(S(=O)(=O)c2cccs2)c2nc3ccccc3nc21	0.2	84.8*	0.6	39.0	-1.73
C(=N\n1cnnc1)/c1ccc(-c2ccccc2)cc1	0	98.4*	0	98.9*	0.0199
CCCNC(=O)C1CN(S(=O)(=O)c2ccccc2)CCN1S(=O)(=O)c1ccccc1 (stereo not given)	1	0.6	0.9	8.4	1.24
SMILES	CYP2C9 act	CYP2C9 inh	CYP2C19 activ	CYP2C19 inh	Cav32 inh
O=C(NCCN1CCOCC1)N1c2ccccc2Sc2ccccc21	1.1	-13.8	0.9	7.9	-0.169
Cc1nnc(SCc2ccc(F)cc2)n1NC/C=C/c1ccccc1	/	/	/	/	-0.506
Cc1ccc(N2CC(C(=O)NCc3cccs3)CC2=O)cc1 (stereo not given)	1.1	-13.9	0.9	13.4	-0.606
N#Cc1ccccc1OCCN1C(=O)c2ccccc2C1=O	0.4	60.5*	0.2	81.6*	0.241
C=CCOC(=O)C(C#N)c1nc2ccccc2nc1N1CCN(Cc2ccc3c(c2)OCO3)CC1 (stereo not given)	0.4	57.3*	0.7	25.9	/
Cc1ccc(OCc2ccc(C(=O)Nc3nc4ccccc4n3Cc3ccccc3)o2)c([N+](=O)[O-])c1	0.4	63.0*	0.8	21.2	-2.27
O=C(Cc1ccc(S(=O)(=O)N2CCOCC2)s1)Nc1ccc2c(c1)CCC2	0.9	12.8	0.9	8.2	-6.14*
O=C(CCN1C(=O)COc2ccccc21)NCCC1=CCCCC1	0.9	9.2	0.4	62.6*	0.225
O=C(Nc1nc(-c2ccncc2)cs1)c1ccco1	0.2	75.7*	0	97.2*	1.29
O=S(=O)(Nc1ccc(N2CCCCC2)cc1)c1cccs1	0	100.4*	0	98.2*	-1.78
O=[N+]([O-])c1cc(C(F)(F)F)ccc1N/N=C/c1cc2ccccc2nc1Cl	1	-0.8	1	-4.6	/
O=C(Nc1ccc2nc(-c3cccnc3)[nH]c2c1)c1ccccc1F	0.7	33.4	0.7	34.8	-0.699
O=C1CCC(C(=O)OCC(=O)N2N=C3/C(=C/c4ccccc4)CCCC3C2c2ccccc2)N1 (stereo not given)	0.8	21.9	1.3	-33.5	-2.23
CCOC(=O)Cn1c(=O)oc2cc(S(=O)(=O)Nc3cc(OCC)ccc3OCC)ccc21	0.3	74.4*	0.3	73.4*	-1.3
Oc1ccc2ccccc2c1C=Nc1cc(C(F)(F)F)ccc1N1CCCC1	0.7	30.5	1	-0.8	-1.59
CCC(C)NC(=O)c1ccccc1NS(=O)(=O)c1ccc(OC)c(OC)c1 (stereo not given)	1.4	-35.2	0.2	79.6*	0.0235
CC(C)(C)N1CC2(c3ccccc3)CN(C(C)(C)C)CC(c3ccccc3)(C1)C2=O	1	4.1	1.1	-9.6	-0.77
CC(C)CCNC(=O)NC(=O)Cn1cc(C(F)(F)F)ccc1=O	0.7	34.6	0.6	38.4	-0.221
Cc1cccc2nc(CSc3nncn3-c3ccccc3)cn12	1.2	-19.5	1	4.1	0.545
CCN(CC)c1ccc(C2CC(=O)NC3=C2C(=O)CC(C)(C)C3)cc1 (stereo not given)	1.1	-7.5	1	0.2	/
Nc1c(S(=O)(=O)c2cccs2)c2nc3ccccc3nc2n1CCc1ccccc1	0.4	58.5*	0.4	57.9*	/
CCN1C=CC2=C(C#N)C(N)C(C#N)(C#N)C(c3ccccc3C(F)(F)F)C2C1 (stereo not given)	/	/	/	/	-2.93
Cc1occc1-c1nnc(SCC(=O)c2ccc(F)cc2)n1Cc1ccco1	0.4	59.7*	0.8	15.7	-2.34
O=C(COc1ccccc1)N1CCN(c2ccc([N+](=O)[O-])c(N3CCCCC3)c2)CC1	0.2	78.7*	0.4	64.2*	-2.45
O=C(NC1CCCCC1)NC1CCN(S(=O)(=O)c2ccc3c(c2)OCCO3)CC1	1.1	-15.0	1.1	-7.1	-0.0597
